In the supplement of paper PMC9023506:
Where a name gives a salt, the structure may show the parent alone.

Tested on: Danio rerio larvae (5 dpf)
Assay: excitability to 1-s acoustic pulses, difference vs DMSO (percentage points (treated minus DMSO)); higher = more of the behaviour than the DMSO vehicle control
Conditions: 10 µM; exposure time: 3 h pre-incubation + 3 h imaging
Description: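 5-dpf wild-type zebrafish larvae were imaged in 96-well plates. They were treated with 190 Tocris FDA-approved drugs at 10 µM (1 µl/ml DMSO) for 3 h before and 3 h during imaging at 28.5 °C, 48 larvae per drug. Automated image analysis gave % time moving and optomotor responses. Values are drug group mean minus DMSO vehicle mean (n=844), in percentage points, for 10 behaviours.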

| SMILES | excitability to 1-s acoustic pulses |
| --- | --- |
| CCN(C)C(=O)Oc1cccc([C@H](C)N(C)C)c1 [Rivastigmine tartrate] | 2.04 |
| COc1ccc(C(CN(C)C)C2(O)CCCCC2)cc1 (configuration not stated) [Venlafaxine hydrochloride] | 8.33 |
| CC[C@@H](C(N)=O)N1CCCC1=O [Levetiracetam] | 1.84 |
| COc1cc2c(cc1OC)C1CC(=O)C(CC(C)C)CN1CC2 (configuration not stated) [Tetrabenazine] | 21.7 |
| CN1C[C@H](C(=O)N[C@]2(C)O[C@@]3(O)[C@@H]4CCCN4C(=O)[C@H](Cc4ccccc4)N3C2=O)C[C@@H]2c3cccc4[nH]cc(c34)C[C@H]21 [Dihydroergotamine mesylate] | 1.17 |
| C=C1C[C@@H]2[C@H](CC[C@]3(C)C(=O)CC[C@@H]23)[C@@]2(C)C=CC(=O)C=C12 [Exemestane] | 11.5 |
| C=CCN1C[C@H](C(=O)N(CCCN(C)C)C(=O)NCC)C[C@@H]2c3cccc4[nH]cc(c34)C[C@H]21 [Cabergoline] | 10 |
| O=c1[nH]c2ccccc2n1C1CCN(CCCC(c2ccc(F)cc2)c2ccc(F)cc2)CC1 [Pimozide] | -3.54 |
| CC(C)C[C@H]1C(=O)N2CCC[C@H]2[C@]2(O)O[C@](NC(=O)[C@@H]3C=C4c5cccc6[nH]c(Br)c(c56)C[C@H]4N(C)C3)(C(C)C)C(=O)N12 [Bromocriptine mesylate] | 17.6 |
| Cc1cccc([C@H](C)c2c[nH]cn2)c1C [Dexmedetomidine hydrochloride] | 8.78 |
| N[C@@H]1C[C@H]1c1ccccc1 [Tranylcypromine hydrochloride] | 0.887 |
| CC(O)(CS(=O)(=O)c1ccc(F)cc1)C(=O)Nc1ccc(C#N)c(C(F)(F)F)c1 (configuration not stated) [Bicalutamide] | 3.69 |
